TRb SRC2 PPI: disrupts binding of human TR beta to SRC2; P10828; TRbeta-SRC2 peptide binding, fluorescence polarization; receptor liganded with 1 µM T3; Potency, µM (series often up to 106 µM), most hits filed as inhibitors; 280,000 tested, 0.065% active; AID 1469; further: nearly all actives have a fitted effect of over 50% in size
Target sequence (P10828 whole entry, looked up): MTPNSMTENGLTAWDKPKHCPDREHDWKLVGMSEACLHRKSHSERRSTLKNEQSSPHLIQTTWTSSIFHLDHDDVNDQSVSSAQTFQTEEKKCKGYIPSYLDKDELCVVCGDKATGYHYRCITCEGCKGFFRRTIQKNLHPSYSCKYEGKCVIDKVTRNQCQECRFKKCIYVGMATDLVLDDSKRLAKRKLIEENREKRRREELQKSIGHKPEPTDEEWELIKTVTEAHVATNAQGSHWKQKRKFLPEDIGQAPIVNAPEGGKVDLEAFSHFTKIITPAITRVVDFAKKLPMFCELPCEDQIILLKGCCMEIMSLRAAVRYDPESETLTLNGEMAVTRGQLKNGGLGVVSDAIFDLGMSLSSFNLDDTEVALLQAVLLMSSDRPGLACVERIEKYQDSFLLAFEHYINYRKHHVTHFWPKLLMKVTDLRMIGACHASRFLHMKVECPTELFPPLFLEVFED
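A fluorescence polarization screen tested compounds at multiple concentrations against complex formation between 0.6 uM TRb ligand-binding domain and 20 nM Texas Red SRC2 peptide, with 1 uM T3 present; readout after 5 hr.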
TR SRC2 fluor cs: alters Texas Red total fluorescence, flagging assay interference. TRb/SRC2 Texas Red total fluorescence interference. 280,000 tested, 0.29% active. Potency, µM (titrated, usually from 106 µM); active means well fitted curve in either direction with a large enough effect; inconclusive means small, poorly fitted or top-dose-only effect
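Human TRb ligand-binding domain at 0.6 uM with 20 nM Texas Red SRC2 peptide in Tris buffer containing 1 uM T3 and 5% DMSO, incubated with compound 5 h at ambient temperature. Total fluorescence (555/632 nm) calculated as parallel + 2 × perpendicular.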
Tau fibril ThT: inhibitors of human tau fibril formation, thioflavin T binding; P10636; recombinant tau K18 P301L, heparin-induced fibrillization, ThT fluorescence; Potency, µM (top dose mostly 57.4 µM), actives largely listed as inhibitors; 270,000 tested, 2.1% active; further: nearly all actives have a fitted effect of over 55% in size
Target sequence (P10636 561-689 P618L limits assumed): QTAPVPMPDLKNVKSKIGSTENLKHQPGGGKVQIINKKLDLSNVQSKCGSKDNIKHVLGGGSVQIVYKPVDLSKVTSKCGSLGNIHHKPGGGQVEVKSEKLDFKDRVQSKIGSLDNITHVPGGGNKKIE
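Heparin-induced fibrillization of the P301L-mutant K18 repeat-domain fragment of human tau was followed by ThT binding in quantitative high-throughput format.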
Tau fibril FP: inhibitors of human tau fibril formation; P10636; K18 P301L tau heparin fibrillization, Alexa594 FP, 6 h; Potency, µM (series often up to 57.7 µM), hits mostly inhibitors; 280,000 tested, 0.39% active; AID 1468; further: nearly all actives have a fitted effect of over 55% in size
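Compound effects on tau fibrillization are measured by Alexa 594 fluorescence polarization (ex 555, em 632 nm). K18 P301L tau is used at 15 uM with 0.24 uM labeled tracer, and 20 uM heparin induces aggregation over 6 hr at 37 C.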
Tau fluor counter: counter-screen for tau fibril formation inhibitors. tau K18 P301L (four-repeat tau fragment) Alexa594 fluorescence, heparin fibrillization. Potency, µM (doses to about 57.7 µM). 280,000 tested, 0.93% active. AID 1463; further: nearly all actives have a fitted effect of over 55% in size
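Human K18 P301L tau (15 uM unlabeled plus 0.24 uM Alexa 594-labeled, final) in 100 mM sodium acetate pH 7 was mixed with compound and 20 uM heparin and incubated 6 hr at 37 C.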
A number is an active result; n = inactive; u = inconclusive; x = no result given; ! = not confirmed by another sample; [ ] = remark or other dose. Hits are enriched below; roughly 3% of the tested compounds scored in any of these assays. Unless noted, the call rests on the fitted dose curve; in most records, active means well fitted curve in the direction sought with a large enough effect; inconclusive means small, poorly fitted or top-dose-only effect, or another doubt; inactive means no such curve, though single readings can be large; an effect the other way counts as inactive or inconclusive.

SMILES	TRb SRC2 PPI	TR SRC2 fluor cs	Tau fibril ThT	Tau fibril FP	Tau fluor counter
CCOC(=O)C1CCCN(C(=O)Cn2sc3nc(C)cc(C)c3c2=O)C1 (stereo unspecified)	n	n	11µM	25µM	n
CCc1ccc(NS(=O)(=O)c2ccc3[nH]c4c(c3c2)CCCCCC4)cc1	n	n	n	u	u
Oc1ccccc1Nc1nc(NCc2ccccc2)c2ccccc2n1	n	n	n	n	16µM[quencher]
CN1C2C=C3C(C#N)=C(N)C(C#N)(C#N)[C@@H](c4cccs4)C3C1CC2 (stereo partly specified)	n	n	20µM	u	n
CC(C)Nc1nc(N)nc(Cl)n1	n	n	x	x	x
O=C(Nc1ccc(F)cc1)c1cccnc1NCCc1ccccc1	n	n	n	13µM	u
COc1cccc(-n2ccnc2SCC(=O)Nc2ccc(Cl)c(Cl)c2)c1	n	n	n	u	n
COc1ccc(C2c3c(n(C)c4ccccc34)C(=O)N2CC(=O)Nc2cccc(Cl)c2)cc1 (stereo unspecified)	n	n	n	u	n
COC(OC)(C(=O)c1ccccc1)c1ccccc1	n	n	x	x	x
Oc1sc(C=Nc2ccc(F)cc2)c2ccccc12	n	n	n	n	n
CCOC(=O)c1c(C)[nH]c(C(=O)OCCOc2ccccc2C)c1C	n	n	u	n	n
CCOc1cc(C2Nc3cccc4cccc(c34)N2)ccc1O	n	u	6.31µM	u	5.01µM[quencher]
Cc1cc(C)c2c(n1)sc1c(=O)n(-c3cc(Cl)ccc3C)nnc12	n	n	n	n	n
CCSC1=N/C(=C\c2ccc(-c3ccccc3[N+](=O)[O-])o2)C(=O)S1	u	u	5µM	u	u
Nc1ccc(N)c(C(=O)O)c1	n	u	14µM	u	u
N#C/C(=C\c1ccc(O)c(O)c1)C(=O)NCCCCc1ccccc1	n	n	15.8µM	n	14.1µM[quencher]
Cc1ccc2oc(-c3ccccc3C(=O)O)cc(=O)c2c1	n	n	n	n	n
O=C1N/C(=N\S(=O)(=O)Cc2ccccc2)S/C1=C/c1cc([N+](=O)[O-])ccc1O	n	n	5µM	n	u
Cc1ccccc1Nc1nc(-c2sc(NC(=O)c3ccc([N+](=O)[O-])cc3)nc2C)cs1	n	n	4µM	n	10µM[quencher]
COC(=O)C(N)Cc1ccc(O)c(O)c1 (stereo unspecified)	n	n	u	n	n
Cc1[nH]c2ccccc2c1SCc1ccccc1	n	n	u	n	18µM[quencher]
O=C1OC2(c3cc(I)c(O)c(I)c3Oc3c2cc(I)c(O)c3I)c2c(Cl)c(Cl)c(Cl)c(Cl)c21	25.1µM	7.08µM[fluorescent]	x	x	x
Cc1cc(=O)[nH]c2nnc(SCCC(C)C)n12	n	n	n	n	n
CCOC(=O)C1=C(C)NC2=C(C(=O)c3ccccc32)C1c1cccnc1 (stereo unspecified)	n	n	u	n	n
CC(C)(C)C(=O)Nc1sc(-c2ccccc2)cc1C(=O)O	n	n	n	n	n
SMILES	TRb SRC2 PPI	TR SRC2 fluor cs	Tau fibril ThT	Tau fibril FP	Tau fluor counter
CCOc1ccc(CNc2ccc(CNc3ncn[nH]3)cc2)cc1	n	n	u	n	n
OC1CCCCCCCCCCC1	n	n	x	x	x
COC(=O)c1ccc(C2C=C(c3ccc(Cl)cc3)Nc3nc4ccccc4n32)cc1 (stereo unspecified)	n	0.14µM[quencher]	u	n	n
CCc1ccc(CNC(=O)c2ccc(NC(=O)N3CCCCc4ccccc43)cc2)cc1	n	n	n	n	n
COc1ccc(-n2c(C)cc(/C=C3\SC(=S)NC3=O)c2C)cc1	n	n	u	n	n
Cc1ccc(OCC(=O)N/N=C\c2ccc(-c3cccc(C(=O)O)c3)o2)c(C)c1	n	n	7.9µM	n	n
Cc1ccc(OCc2ccc(-c3nc(C#N)c(NCc4cccnc4)o3)o2)cc1	n	n	u	u	u
O=C(Nc1ccc(N2CCCCC2)cc1)c1ccccc1	n	n	u	n	n
COc1ccc(C(=O)Nc2ccc(N3CCN(C(=O)c4ccccc4)CC3)cc2)cc1[N+](=O)[O-]	n	n	16µM	n	u
COc1cc(OC)cc(C(=O)Nc2ccc3nc4c(c(Nc5ccc(OC)c(OC)c5)c3c2)CCCC4)c1	n	n	32µM	u	18µM[quencher]
COc1ccc(-c2nc(SCC(=O)NC3CCCC3)c(-c3ccc(OC)cc3)[nH]2)cc1	n	n	u	n	13µM![quencher]
O=C(CCN1CCN(C(c2ccccc2)c2ccccc2)CC1)N/N=C/c1ccc(O)cc1O	n	n	n	u	16µM[quencher]
Oc1ccc2oc3c(c2c1/C=N/n1cnnc1)CCCC3	n	n	n	n	n
Cc1ccc(S(=O)(=O)N2CCC(C(=O)C3C(=O)CC(C)(C)CC3=O)CC2)cc1	n	n	n	n	n
Cc1ccc(S(=O)(=O)Nc2nc(C)c(NC(=O)Nc3ccc(Cl)cc3Cl)s2)cc1	n	n	22µM	n	14µM[quencher]
COc1ccc(Nc2cc(C)c3cc(NC(=O)Cc4ccc(Cl)cc4)ccc3n2)cc1	n	n	11.2µM	n	5.01µM[quencher]
O=C(NCc1cccc(Cl)c1)C1CCCN(c2ncnc3onc(-c4ccc(F)cc4)c23)C1 (stereo unspecified)	n	u	n	n	n
Cc1nnc(SCc2ccccc2)c2cc3sccc3n12	n	n	22.4µM	u	n
O=C(NCc1ccco1)C1CCN(C(=O)N2CCOc3ccc(Cl)cc32)CC1	n	n	20µM	u	u
CCc1nc2nc(C)c(NS(=O)(=O)c3ccc(C(C)(C)C)cc3)c(=O)n2[nH]1	n	n	n	n	n
COc1cc(CN(C(=O)COc2ccccc2)c2ccccn2)cc(OC)c1OC	n	n	n	n	n
COc1ccc([C@@H]2CC(=O)c3c(O)cc(O[C@@H]4O[C@H](CO)[C@@H](O)[C@H](O)[C@H]4OC4O[C@@H](C)[C@H](O)[C@@H](O)[C@H]4O)cc3O2)cc1O (stereo partly specified)	n	n	x	x	x
CCOC(=O)c1c(C)[nH]c(C2=NNC(=Nc3ccccc3OC)SC2)c1C	n	n	7.9µM	n	u
O=C(Nc1ccc(N2CCCC2)cc1)c1cccc(F)c1	n	n	12.6µM	u	u
Cc1cccc(CCNC(=O)c2ccc3c(c2)nc2n3CCCCC2)c1	n	n	u	n	n
COc1ccc(NC(=O)c2c(NCc3ccc(C)o3)sc3c2CCC(C)C3)cc1 (stereo unspecified)	n	n	25.1µM	u	u
CC[C@]1(O)C[C@H]2CN(CCc3c([nH]c4ccccc34)[C@@](C(=O)OC)(c3cc4c(cc3OC)N(C=O)[C@H]3[C@@](O)(C(=O)OC)[C@H](OC(C)=O)[C@]5(CC)C=CCN6CC[C@]43[C@@H]65)C2)C1	n	n	x	x	x
O=C(O)c1ccccc1-c1c2cc(Br)c(=O)c(Br)c-2oc2c(Br)c(O)c(Br)cc12	u	28.2µM[fluorescent]	x	x	x

Screening results deposited in PubChem by National Center for Advancing Translational Sciences (NCATS).
